Laboratory results published in the supplement of paper PMC8728848.
This is one part of a sample in which the strongest signals are shown more often than they occur.

Experiments:
Experiment in all cases: glycan array binding signal (z-score within array); higher = stronger binding
[1] = test system: Neu5Ac(a2-3)Gal(b1-4)[Fuc(a1-3)]GlcNAc6S; conditions: glycan notation: IUPAC condensed, linker removed
Method in brief: (§1)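 Glycan array data came from 3228 arrays in the Consortium for Functional Glycomics database, and only arrays with an available protein sequence were kept. Glycan names were put into IUPAC-condensed notation, and columns mapping to the same glycan were averaged. The binding signal is a within-array Z-score, averaged across arrays of one protein sequence run at different concentrations or buffers and across linkers. A negative Z-score can be read as non-binding.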

[2] = test system: Neu5Ac(a2-3)Gal(b1-4)[Fuc(a1-3)]GlcNAc(b1-6)[Gal(b1-3)]GalNAc; conditions: glycan notation: IUPAC condensed, linker removed
Method in brief: as §1

Neu5Ac(a2-3)Gal(b1-4)Glc = conditions: glycan notation: IUPAC condensed, linker removed; mutation: R125K
Method in brief: as §1

[3] = test system: Neu5Ac(a2-3)Gal(b1-4)[Fuc(a1-3)]GlcNAc(b1-3)Gal(b1-4)GlcNAc; conditions: glycan notation: IUPAC condensed, linker removed; mutation: R125K
Method in brief: as §1

[4] = test system: Neu5Ac(a2-3)Gal(b1-4)[Fuc(a1-3)]GlcNAc(b1-3)Gal; conditions: glycan notation: IUPAC condensed, linker removed
Method in brief: as §1

[5] = test system: Neu5Ac(a2-3)Gal6S(b1-4)GlcNAc; conditions: glycan notation: IUPAC condensed, linker removed
Method in brief: as §1

[6] = test system: Neu5Ac(a2-3)Gal(b1-4)[Fuc(a1-3)]GlcNAc(b1-3)GalNAc; conditions: glycan notation: IUPAC condensed, linker removed
Method in brief: as §1

[7] = test system: Neu5Ac(a2-3)Gal(b1-4)[Fuc(a1-3)]GlcNAc; conditions: glycan notation: IUPAC condensed, linker removed
Method in brief: as §1

[8] = test system: Neu5Ac(a2-3)Gal(b1-4)GlcNAc; conditions: glycan notation: IUPAC condensed, linker removed
Method in brief: as §1

[9] = test system: Neu5Ac(a2-3)Gal(b1-4)[Fuc(a1-3)]GlcNAc(b1-3)Gal(b1-4)[Fuc(a1-3)]GlcNAc(b1-3)Gal(b1-4)[Fuc(a1-3)]GlcNAc; conditions: glycan notation: IUPAC condensed, linker removed
Method in brief: as §1

Chain of Neurocan (Homo sapiens), O14594 (O14594 other isoform, or with tags, fused parts or gaps): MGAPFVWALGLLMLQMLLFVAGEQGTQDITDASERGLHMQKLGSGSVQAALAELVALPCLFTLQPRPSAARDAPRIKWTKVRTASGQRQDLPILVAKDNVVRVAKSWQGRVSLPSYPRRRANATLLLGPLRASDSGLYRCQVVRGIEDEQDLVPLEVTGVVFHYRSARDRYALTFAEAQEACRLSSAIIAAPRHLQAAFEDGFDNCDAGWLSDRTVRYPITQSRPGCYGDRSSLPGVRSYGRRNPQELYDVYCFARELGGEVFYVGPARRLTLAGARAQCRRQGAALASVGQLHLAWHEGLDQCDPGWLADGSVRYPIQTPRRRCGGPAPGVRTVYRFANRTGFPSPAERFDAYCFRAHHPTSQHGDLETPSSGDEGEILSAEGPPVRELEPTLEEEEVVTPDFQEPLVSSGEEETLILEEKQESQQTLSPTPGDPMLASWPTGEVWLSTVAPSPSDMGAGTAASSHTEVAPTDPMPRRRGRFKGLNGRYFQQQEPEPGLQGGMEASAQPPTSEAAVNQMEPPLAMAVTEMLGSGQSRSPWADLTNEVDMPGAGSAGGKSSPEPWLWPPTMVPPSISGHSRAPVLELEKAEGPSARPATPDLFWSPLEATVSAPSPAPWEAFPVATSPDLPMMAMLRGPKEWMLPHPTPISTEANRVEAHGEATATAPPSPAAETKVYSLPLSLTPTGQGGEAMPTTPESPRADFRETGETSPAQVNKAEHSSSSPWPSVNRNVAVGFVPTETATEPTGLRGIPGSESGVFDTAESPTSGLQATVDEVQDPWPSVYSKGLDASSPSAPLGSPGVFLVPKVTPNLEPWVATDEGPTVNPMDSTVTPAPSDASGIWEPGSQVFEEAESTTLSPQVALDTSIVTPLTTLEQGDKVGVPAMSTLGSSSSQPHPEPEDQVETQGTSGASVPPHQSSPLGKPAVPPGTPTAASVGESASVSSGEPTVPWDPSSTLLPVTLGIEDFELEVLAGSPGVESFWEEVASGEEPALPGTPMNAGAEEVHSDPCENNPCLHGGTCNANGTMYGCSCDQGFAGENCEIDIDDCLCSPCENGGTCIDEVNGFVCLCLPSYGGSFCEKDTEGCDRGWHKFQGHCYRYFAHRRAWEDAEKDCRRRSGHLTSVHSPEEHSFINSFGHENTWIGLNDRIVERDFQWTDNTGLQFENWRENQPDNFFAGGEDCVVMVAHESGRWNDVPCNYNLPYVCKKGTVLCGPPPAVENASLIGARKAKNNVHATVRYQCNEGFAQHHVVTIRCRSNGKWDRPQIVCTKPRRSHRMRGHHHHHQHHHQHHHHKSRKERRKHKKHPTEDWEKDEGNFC
Chain of CHI3L1 (Homo sapiens), P36222 (P36222 whole entry): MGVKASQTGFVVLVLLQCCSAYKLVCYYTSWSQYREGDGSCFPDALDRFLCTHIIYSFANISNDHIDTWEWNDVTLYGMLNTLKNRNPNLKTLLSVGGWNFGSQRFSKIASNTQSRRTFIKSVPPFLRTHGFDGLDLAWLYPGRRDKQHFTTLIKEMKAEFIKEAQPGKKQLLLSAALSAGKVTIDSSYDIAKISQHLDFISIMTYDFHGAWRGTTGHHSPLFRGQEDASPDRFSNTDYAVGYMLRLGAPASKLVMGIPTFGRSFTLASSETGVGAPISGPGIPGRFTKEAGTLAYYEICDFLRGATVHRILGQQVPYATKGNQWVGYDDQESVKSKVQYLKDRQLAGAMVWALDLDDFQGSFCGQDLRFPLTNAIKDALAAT
Chain of Aggrecan (Rattus norvegicus), NP_071526 (chain, as listed by the source): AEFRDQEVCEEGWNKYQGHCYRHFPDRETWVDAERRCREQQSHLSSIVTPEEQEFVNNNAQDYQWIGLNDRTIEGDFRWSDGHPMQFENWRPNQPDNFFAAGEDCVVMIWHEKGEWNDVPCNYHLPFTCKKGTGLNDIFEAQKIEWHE
Chain of wLAT-1A (Homo sapiens), Q01650 (Q01650 whole entry): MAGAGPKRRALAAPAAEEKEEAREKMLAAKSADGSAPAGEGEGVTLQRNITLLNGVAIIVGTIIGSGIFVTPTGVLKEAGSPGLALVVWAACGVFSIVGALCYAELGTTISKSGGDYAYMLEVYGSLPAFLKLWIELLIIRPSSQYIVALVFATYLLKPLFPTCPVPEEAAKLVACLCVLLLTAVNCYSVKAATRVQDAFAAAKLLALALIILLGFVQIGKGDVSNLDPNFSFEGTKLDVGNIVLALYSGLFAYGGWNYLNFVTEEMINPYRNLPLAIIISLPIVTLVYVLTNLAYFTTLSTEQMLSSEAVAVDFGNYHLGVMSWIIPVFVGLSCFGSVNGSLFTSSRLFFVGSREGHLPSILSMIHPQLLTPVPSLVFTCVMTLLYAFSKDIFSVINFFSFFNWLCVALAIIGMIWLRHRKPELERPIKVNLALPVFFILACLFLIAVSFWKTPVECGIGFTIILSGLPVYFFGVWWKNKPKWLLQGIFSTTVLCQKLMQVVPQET
Chain of 6RG (Lolium perenne) (chain, as listed by the source): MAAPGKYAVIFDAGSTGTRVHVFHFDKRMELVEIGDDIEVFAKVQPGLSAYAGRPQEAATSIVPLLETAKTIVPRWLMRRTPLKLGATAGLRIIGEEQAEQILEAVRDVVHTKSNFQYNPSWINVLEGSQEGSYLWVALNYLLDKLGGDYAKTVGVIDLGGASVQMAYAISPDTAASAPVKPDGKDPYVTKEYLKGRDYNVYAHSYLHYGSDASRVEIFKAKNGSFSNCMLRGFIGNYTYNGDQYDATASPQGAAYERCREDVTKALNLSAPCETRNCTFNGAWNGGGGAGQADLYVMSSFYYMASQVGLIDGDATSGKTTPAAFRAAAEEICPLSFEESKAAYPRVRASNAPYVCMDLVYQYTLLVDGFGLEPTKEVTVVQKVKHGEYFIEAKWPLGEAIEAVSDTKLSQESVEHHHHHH
Chain of 6RG (Lolium perenne), B9U140 (B9U140 entry or part of it): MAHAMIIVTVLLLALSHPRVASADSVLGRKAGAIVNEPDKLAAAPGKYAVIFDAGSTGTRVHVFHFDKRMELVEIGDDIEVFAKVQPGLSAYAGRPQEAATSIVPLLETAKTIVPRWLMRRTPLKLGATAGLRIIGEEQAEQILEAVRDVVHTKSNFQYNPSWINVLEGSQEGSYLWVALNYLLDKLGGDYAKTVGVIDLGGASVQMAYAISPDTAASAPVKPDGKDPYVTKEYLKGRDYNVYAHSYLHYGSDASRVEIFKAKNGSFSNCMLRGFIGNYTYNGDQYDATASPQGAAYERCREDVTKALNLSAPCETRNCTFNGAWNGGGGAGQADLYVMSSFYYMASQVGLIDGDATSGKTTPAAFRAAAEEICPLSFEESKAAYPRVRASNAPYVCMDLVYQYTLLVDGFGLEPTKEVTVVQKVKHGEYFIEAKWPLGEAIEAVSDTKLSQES
Chain of C3b (Homo sapiens), P01024 (P01024 23-667): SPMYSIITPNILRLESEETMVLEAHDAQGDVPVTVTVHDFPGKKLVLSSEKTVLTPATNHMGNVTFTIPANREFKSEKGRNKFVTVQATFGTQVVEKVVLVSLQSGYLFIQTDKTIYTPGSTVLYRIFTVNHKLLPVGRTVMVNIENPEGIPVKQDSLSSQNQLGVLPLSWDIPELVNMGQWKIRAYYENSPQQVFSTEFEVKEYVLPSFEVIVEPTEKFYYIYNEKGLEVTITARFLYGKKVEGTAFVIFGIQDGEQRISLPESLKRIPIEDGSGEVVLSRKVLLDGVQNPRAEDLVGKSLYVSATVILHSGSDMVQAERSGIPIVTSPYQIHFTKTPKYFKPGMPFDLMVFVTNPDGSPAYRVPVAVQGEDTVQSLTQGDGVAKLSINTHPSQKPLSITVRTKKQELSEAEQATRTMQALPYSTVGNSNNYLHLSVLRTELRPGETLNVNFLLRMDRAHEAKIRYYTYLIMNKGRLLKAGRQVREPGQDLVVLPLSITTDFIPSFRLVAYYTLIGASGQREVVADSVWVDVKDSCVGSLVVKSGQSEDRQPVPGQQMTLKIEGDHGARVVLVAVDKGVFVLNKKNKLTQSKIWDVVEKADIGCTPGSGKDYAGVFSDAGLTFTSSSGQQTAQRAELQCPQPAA
Chain of Regenerating Gene IV (Homo sapiens), Q9BYZ8 (Q9BYZ8 whole entry, looked up): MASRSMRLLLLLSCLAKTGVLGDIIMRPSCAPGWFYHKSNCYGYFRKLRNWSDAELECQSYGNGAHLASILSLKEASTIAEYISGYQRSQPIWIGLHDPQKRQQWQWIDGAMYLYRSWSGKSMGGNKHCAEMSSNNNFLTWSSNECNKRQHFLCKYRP
Chain of PILRb (Mus musculus), Q2YSF2 (Q2YSF2 entry or part of it): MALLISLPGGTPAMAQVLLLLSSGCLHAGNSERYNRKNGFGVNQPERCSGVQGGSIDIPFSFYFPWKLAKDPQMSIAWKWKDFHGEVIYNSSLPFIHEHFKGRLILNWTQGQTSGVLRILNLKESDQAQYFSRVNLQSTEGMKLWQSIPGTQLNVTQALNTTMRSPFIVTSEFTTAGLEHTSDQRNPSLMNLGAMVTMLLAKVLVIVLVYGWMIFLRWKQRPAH

## PILRb (Mus musculus), Q2YSF2
[1]
  glycan array binding signal (z-score): -0.229

## Regenerating Gene IV (Homo sapiens), Q9BYZ8
[2]
  glycan array binding signal (z-score): 0.692

## Siglec-8 (Homo sapiens), Q9NYZ4
Neu5Ac(a2-3)Gal(b1-4)Glc
  glycan array binding signal (z-score): 6.29
[3]
  glycan array binding signal (z-score): -0.182
[4]; mutation: R125K
  glycan array binding signal (z-score): 0.14
[1]; mutation: R125K
  glycan array binding signal (z-score): -0.382
[5]
  glycan array binding signal (z-score): 16.9

## CHI3L1 (Homo sapiens), P36222
[6]
  glycan array binding signal (z-score): -0.075
[4]
  glycan array binding signal (z-score): -0.104

## MpAFP RI GFP (Marinomonas primoryensis)
[2]
  glycan array binding signal (z-score): 0.494
[5]
  glycan array binding signal (z-score): -0.72

## 6RG (Lolium perenne), B9U140
[5]
  glycan array binding signal (z-score): 1.4

## C3b (Homo sapiens), P01024
[7]
  glycan array binding signal (z-score): 0.03

## Neurocan (Homo sapiens), O14594
[6]
  glycan array binding signal (z-score): 4.45
[2]
  glycan array binding signal (z-score): 3.52
[5]
  glycan array binding signal (z-score): -1.3

## wLAT-1A (Homo sapiens), Q01650
[5]
  glycan array binding signal (z-score): 0.097

## HARE (Homo sapiens), Q8WWQ8
[8]
  glycan array binding signal (z-score): -0.41

## Aggrecan (Rattus norvegicus), NP_071526
[9]
  glycan array binding signal (z-score): -0.136

## 6RG (Lolium perenne)
[1]
  glycan array binding signal (z-score): -0.352
